Results on 40 compounds are retold here after PubChem BioAssay (NCI).

Molecules are shown by their SMILES. Compounds without any hit were thinned out: in the full panel of roughly 83,000, 20% have a hit.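 Treatment: one concentration, 48 hours, 96-well format. Scoring: percent growth, with anything below 10 considered active.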 Values without a mark were called inactive. The source made the active and inactive calls.

For the test, the system named is HL-60(TB) leukemia. Put plainly: NCI-60 one-dose screen, 48 h (100 = growth as untreated, 0 = no growth, -100 = all killed). The note with it: 10 µM unless noted.
`COc1cc(NCC(=O)Nc2cc(Nc3cccc(C(F)(F)F)c3)ncn2)c(Cl)c(OC)c1Cl`: the growth is 79.2%. Next, `COc1ccc(-c2nc(NCCO)[nH]c(=O)c2C#N)cc1`: 103%; `FC(F)(F)c1cc(Nc2ccc3cc(OCCCN4CCOCC4)ccc3n2)ccc1Cl`: 29%; `c1ccc(CN2COc3c(ccc4c3OCN(Cc3ccccc3)C4)C2)cc1`: -19% (active). Take `CCN(CC)CCOc1ccc(/C(=C(\C)c2ccc(Cl)cc2)c2ccc(Cl)cc2)cc1`: the growth is 41.4%. For `Cc1nc2sc(C(=O)Nc3cccc(Br)c3)c(N)c2cc1C(=O)c1ccc(C(F)(F)F)cc1`, the growth was 98.7%.

As for `COc1cccc(-c2nc3sccn3c2-c2cccc(S(C)(=O)=O)c2)c1`, the growth is 98.3%.

Consider `COC(=O)/C(CCC=C(C)C)=C1\[C@@H](OC(C)=O)C[C@@]2(C)[C@H]1CC(=O)[C@H]1[C@@]3(C)CCC(N4CCCC4)[C@@H](C)[C@@H]3CC[C@@]12C` (stereo not given in full), for which the growth was -51.4% (active). The value for `O=C(CCc1nnc2sc(/C=C\c3ccccc3)nn12)c1nc2ccccc2[nH]1` was 99.8%; that for `CONC1=Nc2cc(NC(N)=NCc3ccccc3)c(N(C)C3CCCCC3)cc2OC1` was 69.5%; that for `O=C(Nc1ccncc1)C(=O)c1cn(S(=O)(=O)c2cccc(Cl)c2F)c2ccccc12` was 68.5%.

Take `COc1ccc(N(C)c2nc(Cl)nc3cnn(C)c23)cc1`: the growth is -4.95% (active). With `COc1cccc(CNc2c3ccccc3nc3ccccc23)c1`, the growth is 40.9%.

As to `Cc1nc(/N=C(\N)NC(=O)Nc2cccc(Cl)c2)sc1C`, the growth was 42.8%. For `O=C(c1ccccc1)C(Nc1ccccc1)c1ccccc1` (stereo not given), the growth was 84%.

`Cc1nn(-c2ccccc2)c(Cl)c1/C=C/C(=O)c1ccc(F)cc1`: the growth was 47.1%. The value for `O=C(Nc1cccc([N+](=O)[O-])c1)NN1CCCCCC1` was 112%. In the case of `N#CC1=C(N)Oc2c(c(N)nn2-c2ccccc2)C1c1ccc(Cl)cc1` (stereo not given), the growth was 110%. Next, `COc1ccc2c(c1)C(=O)c1c-2c(=O)n(CCCCCCC(=O)NO)c2ccccc12`: 12.7%; `CS(=O)(=O)N1CCN(Cc2cc3nc(-c4cccc5[nH]ncc45)nc(N4CCOCC4)c3s2)CC1`: 23.6%.

Turning to `COc1ccc(/C=C2\NC(=O)NC2=O)cc1O`, the growth is 102%. Regarding `CCOC(=O)C1=C(C)NC(C)=C(C(=O)OCC)C1c1cc(Br)c(O)c(OC)c1`, the growth is 6.74% (active). The value for `COc1ccc(-c2cc(-c3cccnc3)nc3sc4c(=O)[nH]c(-c5ccc(Cl)cc5)nc4c23)cc1OC` was 90.3%; that for `Cc1cnc(C(=O)NNc2nc3sc4c(c3c(=O)[nH]2)C(C)CCC4)cn1` (stereo not given) was -30.7% (active); that for `CCN(CC)c1cc(C)c(Cc2c(OC)ccc3ccccc23)cc1C` was 82.2%. For the compound `COC(=O)C1OC1c1cc([N+](=O)[O-])ccc1OC` (stereo not given), the growth was 99.1%. On to `CCCCCCCCn1ccc2cc(NC(=O)CN=[N+]=[N-])ccc21`, for which the growth is 102%. Next, `CN(Cc1cc(Br)cc(Br)c1O)Cc1cc(Br)cc(Br)c1O`: 22.7%.

On to `CCc1ccc(NC(=O)N[C@@H](Cc2cc(F)cc(F)c2)C(=O)N[C@@H]2C(=O)N3C[C@H](O)C[C@H]3C(=O)N3CCOC[C@H]3C(=O)N[C@@H](C)C(=O)N3C[C@H](C)C[C@H]3C(=O)O[C@H]2C)cc1`, for which the growth is 23.8%. The value for `O=C1/C(=C/c2ccccc2)Oc2ccc(O)c(I)c21` was 95.4%. `COc1ccc(/C=C/C(c2cc(OC)c(OC)c(OC)c2)n2cncn2)cc1O` (stereo not given): the growth is -36.3% (active).

Consider `COc1ccc(Cl)cc1NC(=O)c1cc2c(n1C)-c1nc(NC(=O)C(C)(C)C)sc1CC2`, for which the growth is 82.7%. The value for `CC1CN(C2CCCCC2)C(=O)NC1=O` (stereo not given) was 75.8%. In the case of `COc1cccc(/C=C2\SC(N3CCN(c4ccccn4)CC3)=NC2=O)c1`, the growth was 95.5%.

Turning to `CC1=C(O)C(=O)CC1`, the growth is 112%. In the case of `COc1ccc(SC2c3ccc(C)cc3Oc3nc(N)c(C#N)c(N)c32)cc1` (stereo not given), the growth was -53.4% (active).

In the case of `COc1ccc(-c2nnc(N3CCN(C(=O)CN4CCN(c5ccc(OC)cc5)CC4)CC3)nc2-c2ccc(OC)cc2)cc1`, the growth is -71.6% (active). `C=CCN1CCCC1=O`: the growth was 47.1%. The value for `COc1cc(NC(C)CCCNC(=O)CCC(=O)NCCCNCCCCCCCCCCNCCCNC(=O)CCC(=O)NCCCC(C)Nc2cc(OC)cc3cccnc23)c2ncccc2c1` (stereo not given) was 58.2% [8 µM]. With `O=S(=O)(NCCCNc1nccc(-c2c(-c3cccc(F)c3)nc3sccn23)n1)c1cccc(F)c1`, the growth was 40.5%.
